Test results: PubChem BioAssay (NCATS)
Results filed as inconclusive are left out. Activity calls are given as the source filed them. Unless noted, calls follow the shape of the dose curve; as a rule, active = well fitted inhibition curve with a large enough effect; inconclusive = small, poorly fitted or top-dose-only effect; inactive = flat fitted curve, though single readings scatter.

Legend:
[1] = qHTS drug screen for cell cycle checkpoint inhibitors in PARPi-resistant BRCA-mutant ovarian cancer cell lines. (AID 1963452; calls by dose curve); details: PEO1/OlaR viability, CellTiter-Glo luminescence, 96 h, stronger effect = lower value
Method in brief: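 PEO1, PEO4 and PEO1/OlaR ovarian cancer cells, 600 per well, exposed 96 h at 37C to a dilution series. Viability read by CellTiter-Glo luminescence, normalized to DMSO and empty wells; activity summarized as Z-AUC.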

[2] = qHTS for identification of novel therapeutic agents for treatment of microphthalmiaassociated transcription factor (MiT) renal cell carcinoma (RCC) (AID 1963991); details: CellTiter-Glo, 48 h, stronger effect = lower value
Method in brief: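 Three TFE3-fusion RCC lines (UOK109, UOK124, UOK145), 500 cells/well in complete medium, were treated with MIPE 4.0 compounds for 48 hours at 37 C. Viability was by CellTiter-Glo luminescence, normalized to DMSO (100%) and empty wells (0%); curves fitted over 11 concentrations.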

[3] = qHTS profiling for inhibitors of Plasmodium falciparum proliferation (AID 504749); also: nearly all actives have a fitted effect of over 60% in size; also: potency is read from the fitted curve at half-maximal effect;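 as to activity, negative = inhibition: 0% = DMSO vehicle and full inhibition = artemisinin control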; details: P. falciparum in erythrocytes, SYBR Green DNA, 72 h
Method in brief: (§1)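 Three-day growth assay of blood-stage parasites in erythrocytes (0.3% parasitemia, 2.5% hematocrit) at 37 C, 5% CO2, quantified by SYBR Green DNA staining after overnight detergent lysis.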

7G8 = test: as above; details: P. falciparum in erythrocytes, SYBR Green DNA, 72 h; series mostly up to 28.7 µM
Method in brief: as §1

AA1029 = test: as above; details: P. falciparum in erythrocytes, SYBR Green DNA, 72 h; series mostly up to 28.7 µM
Method in brief: as §1

AS120 = test: as above; details: P. falciparum in erythrocytes, SYBR Green DNA, 72 h; series mostly up to 28.7 µM
Method in brief: as §1

ATS189 = test: as above; details: P. falciparum in erythrocytes, SYBR Green DNA, 72 h; series mostly up to 28.7 µM
Method in brief: as §1

ATS95 = test: as above; details: P. falciparum in erythrocytes, SYBR Green DNA, 72 h; series mostly up to 28.7 µM
Method in brief: as §1

C2A = test: as above; details: P. falciparum in erythrocytes, SYBR Green DNA, 72 h; series mostly up to 28.7 µM
Method in brief: as §1

CP185 = test: as above; details: P. falciparum in erythrocytes, SYBR Green DNA, 72 h; series mostly up to 28.7 µM
Method in brief: as §1

CP191 = test: as above; details: P. falciparum in erythrocytes, SYBR Green DNA, 72 h; series mostly up to 28.7 µM
Method in brief: as §1

CP192 = test: as above; details: P. falciparum in erythrocytes, SYBR Green DNA, 72 h; series mostly up to 28.7 µM
Method in brief: as §1

CP194 = test: as above; details: P. falciparum in erythrocytes, SYBR Green DNA, 72 h; series mostly up to 28.7 µM
Method in brief: as §1

CP201 = test: as above; details: P. falciparum in erythrocytes, SYBR Green DNA, 72 h; series mostly up to 28.7 µM
Method in brief: as §1

CP211 = test: as above; details: P. falciparum in erythrocytes, SYBR Green DNA, 72 h; series mostly up to 28.7 µM
Method in brief: as §1

CP215 = test: as above; details: P. falciparum in erythrocytes, SYBR Green DNA, 72 h; series mostly up to 28.7 µM
Method in brief: as §1

CP217 = test: as above; details: P. falciparum in erythrocytes, SYBR Green DNA, 72 h; series mostly up to 28.7 µM
Method in brief: as §1

3D7 = test: as above; details: P. falciparum in erythrocytes, SYBR Green DNA, 72 h; series mostly up to 28.7 µM
Method in brief: as §1

CP203 = test: as above; details: P. falciparum in erythrocytes, SYBR Green DNA, 72 h; series mostly up to 28.7 µM
Method in brief: as §1

[4] = measured here: PEO1 parental Z-AUC
[5] = TFE3-RCC UOK109 viability, measured here: UOK109 Z-AUC
[6] = TFE3-RCC viability, measured here: UOK124 Z-AUC
[7] = TFE3-RCC viability, measured here: UOK145 Z-AUC
[8] = at 28.7 µM (top of the series), parasite line A
[9] = at 28.7 µM (top of the series), parasite line B

Oc1ccc(OCc2ccccc2)cc1
1.26: z-score [2, 7]
1.11: z-score [2, 5]
0.491: Z-AUC [1, 4]
inactive: Z-AUC [1] 0.481 | activity, negative = inhibition ([3]; at 12.8 µM (top of the series), parasite line A) -21.7% | activity, negative = inhibition ([3]; at 12.8 µM (top of the series), parasite line B) -19.8% | Potency (7G8) | Potency (AA1029) | Potency (AS120) | Potency (ATS189) | Potency (ATS95) | Potency (C2A) | Potency (CP185) | Potency (CP191) | Potency (CP192) | Potency (CP194) | Potency (CP201) | Potency (CP211) | Potency (CP215) | Potency (CP217)
0.0323: Z-AUC ([1]; measured here: PEO4 Z-AUC)
0.685: z-score [2, 6]

CCN(CCO)CCCC(C)Nc1ccnc2cc(Cl)ccc12 (stereo unspecified)
inactive: Z-AUC [1] 1.8 | Potency (AA1029) | Potency (AS120) | Potency (ATS189) | Potency (ATS95) | Potency (C2A) | Potency (CP185) | Potency (CP191) | Potency (CP192) | Potency (CP194) | Potency (CP201) | Potency (CP203) | Potency (CP211) | Potency (CP215) | Potency (CP217)
active: Potency ([3]; parasite line A) 0.708 µM | Potency ([3]; parasite line B) 1 µM | Potency (3D7) 0.562 µM
1.84: Z-AUC ([1]; measured here: PEO4 Z-AUC)
1.41: Z-AUC [1, 4]

Cc1cc(C2CCCCC2)n(O)c(=O)c1
inactive: Z-AUC [1] 0.662
0.159: Z-AUC [1, 4]
active: Potency ([3]; parasite line B) 3.55 µM | Potency (7G8) 3.16 µM | Potency (AS120) 3.55 µM | Potency (CP191) 3.16 µM | Potency (CP203) 6.42 µM | Potency (CP211) 6.42 µM | Potency (CP215) 1.02 µM | Potency (CP217) 3.55 µM
-0.0703: Z-AUC ([1]; measured here: PEO4 Z-AUC)

Nc1nc(Cl)nc2c1ncn2[C@H]1C[C@H](O)[C@@H](CO)O1
-0.649: Z-AUC ([1]; measured here: PEO4 Z-AUC)
inactive: Z-AUC [1] -0.756 | activity, negative = inhibition [3, 8] -3.94% | activity, negative = inhibition [3, 9] 14.5% | Potency (3D7) | Potency (7G8) | Potency (AA1029) | Potency (AS120) | Potency (ATS189) | Potency (ATS95) | Potency (C2A) | Potency (CP185) | Potency (CP191) | Potency (CP217)
-0.859: Z-AUC [1, 4]

Cc1cc2c(s1)Nc1ccccc1N=C2N1CCN(C)CC1
0.52: z-score [2, 5]
-0.886: Z-AUC [1, 4]
inactive: Z-AUC [1] -0.767 | activity, negative = inhibition [3, 8] 6.07% | activity, negative = inhibition [3, 9] 8.04% | Potency (3D7) | Potency (AA1029) | Potency (AS120) | Potency (ATS189) | Potency (ATS95) | Potency (C2A) | Potency (CP185) | Potency (CP191) | Potency (CP192) | Potency (CP194) | Potency (CP201) | Potency (CP211) | Potency (CP215) | Potency (CP217)
-0.45: Z-AUC ([1]; measured here: PEO4 Z-AUC)
0.593: z-score [2, 7]
0.714: z-score [2, 6]

CN(C)c1ccc2nc3ccc(=[N+](C)C)cc-3sc2c1
-0.738: Z-AUC [1, 4]
inactive: Z-AUC [1] -0.652
active: Potency ([3]; parasite line A) 0.0447 µM | Potency ([3]; parasite line B) 0.0631 µM | Potency (3D7) 0.0398 µM | Potency (7G8) 0.0028 µM | Potency (AA1029) 0.0794 µM | Potency (AS120) 0.0631 µM | Potency (ATS189) 0.0794 µM | Potency (ATS95) 0.0708 µM | Potency (C2A) 0.141 µM | Potency (CP185) 0.0891 µM | Potency (CP191) 0.0794 µM | Potency (CP192) 0.0675 µM | Potency (CP194) 0.0757 µM | Potency (CP201) 0.0675 µM | Potency (CP203) 0.0338 µM | Potency (CP211) 0.0601 µM | Potency (CP215) 0.12 µM | Potency (CP217) 0.0891 µM
-0.606: Z-AUC ([1]; measured here: PEO4 Z-AUC)

CC(C)[C@H](N)C(=O)OCCOCn1cnc2c(=O)[nH]c(N)nc21
inactive: Z-AUC [1] 1.05 | activity, negative = inhibition [3, 8] -1.13% | activity, negative = inhibition [3, 9] 7.31% | Potency (3D7) | Potency (AA1029) | Potency (AS120) | Potency (ATS189) | Potency (ATS95) | Potency (C2A) | Potency (CP185) | Potency (CP191) | Potency (CP192) | Potency (CP194) | Potency (CP201) | Potency (CP203) | Potency (CP211) | Potency (CP215) | Potency (CP217)
0.583: Z-AUC [1, 4]
0.722: Z-AUC ([1]; measured here: PEO4 Z-AUC)
0.522: z-score [2, 7]
0.0968: z-score [2, 5]
0.361: z-score [2, 6]

COC1=C(OC)C(=O)C(CCCCCCCCCCO)=C(C)C1=O
inactive: Z-AUC [1] -0.864 | activity, negative = inhibition [3, 8] -28.8% | activity, negative = inhibition [3, 9] -11.7% | Potency (AA1029) | Potency (AS120) | Potency (ATS189) | Potency (ATS95) | Potency (C2A) | Potency (CP185) | Potency (CP192) | Potency (CP194) | Potency (CP201) | Potency (CP203) | Potency (CP211) | Potency (CP215) | Potency (CP217)
-1.14: Z-AUC [1, 4]
-0.303: Z-AUC ([1]; measured here: PEO4 Z-AUC)

CN1CCC(=C2c3ccccc3CCc3sccc32)CC1
-1.2: Z-AUC [1, 4]
active: Potency (7G8) 11.2 µM | Potency (AA1029) 6.31 µM
inactive: Z-AUC [1] -0.614 | activity, negative = inhibition [3, 8] -27.4% | activity, negative = inhibition [3, 9] -20.6% | Potency (3D7) | Potency (C2A)
-0.893: Z-AUC ([1]; measured here: PEO4 Z-AUC)

Clc1ccc(C(Cn2ccnc2)OCc2ccsc2Cl)c(Cl)c1 (stereo unspecified)
inactive: Z-AUC [1] -0.189
active: Potency ([3]; parasite line A) 2.82 µM | Potency ([3]; parasite line B) 2.82 µM | Potency (3D7) 2.51 µM | Potency (7G8) 0.447 µM | Potency (AA1029) 7.94 µM | Potency (AS120) 1.12 µM | Potency (ATS189) 6.31 µM | Potency (ATS95) 7.08 µM | Potency (CP185) 7.94 µM | Potency (CP191) 7.08 µM | Potency (CP192) 16.9 µM | Potency (CP194) 8.49 µM | Potency (CP203) 4.78 µM | Potency (CP211) 13.5 µM | Potency (CP215) 6.01 µM | Potency (CP217) 5.01 µM
0.0924: Z-AUC ([1]; measured here: PEO4 Z-AUC)
-0.0624: Z-AUC [1, 4]

Cc1ccc(C)c(OCCCC(C)(C)C(=O)O)c1
1.37: Z-AUC [1, 4]
1.5: Z-AUC ([1]; measured here: PEO4 Z-AUC)
inactive: Z-AUC [1] 1.52 | activity, negative = inhibition [3, 8] 19.7% | activity, negative = inhibition [3, 9] 9.1% | Potency (3D7) | Potency (7G8) | Potency (AA1029) | Potency (AS120) | Potency (ATS189) | Potency (ATS95) | Potency (C2A) | Potency (CP185) | Potency (CP191) | Potency (CP192) | Potency (CP194) | Potency (CP201) | Potency (CP203) | Potency (CP211) | Potency (CP215) | Potency (CP217)

Cc1c(C(=O)NN2CCCCC2)nn(-c2ccc(Cl)cc2Cl)c1-c1ccc(Cl)cc1
active: Potency ([3]; parasite line B) 11.2 µM | Potency (7G8) 12.6 µM | Potency (AS120) 12.6 µM | Potency (CP191) 11.2 µM | Potency (CP194) 16.9 µM | Potency (CP215) 13.5 µM | Potency (CP217) 11.2 µM
inactive: Z-AUC [1] -1.52
-0.747: Z-AUC [1, 4]
-0.695: Z-AUC ([1]; measured here: PEO4 Z-AUC)

CCN(CC)CCOc1ccc(Cc2ccccc2)cc1
active: Potency (7G8) 12.6 µM
inactive: Z-AUC [1] 1.12 | activity, negative = inhibition [3, 8] 8.39% | activity, negative = inhibition [3, 9] 6.88% | Potency (3D7) | Potency (AA1029) | Potency (AS120) | Potency (ATS189) | Potency (ATS95) | Potency (C2A) | Potency (CP185) | Potency (CP191) | Potency (CP192) | Potency (CP194) | Potency (CP201) | Potency (CP211) | Potency (CP215) | Potency (CP217)
0.289: Z-AUC ([1]; measured here: PEO4 Z-AUC)
0.729: Z-AUC [1, 4]
